Screening results: PubChem, several laboratories
Cav32 inh: human Cav3.2 channel inhibition, primary screen; O95180; Cav3.2-expressing cells, Fluo-4 calcium fluorescence FDSS; active compounds read low; B-score at 10 µM; actives 4% (n = 100,000);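 active means single-dose well whose peak fluorescence ratio is a statistical outlier from its plate by either plate-standardised score or position-corrected B-score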
CYP2C9 inhib: blocks human cytochrome P450 2C9. P11712. CYP2C9 Supersomes, luciferin-H conversion, luminescence. inhibition, % at 5 µM. actives 20% (n = 96,000). AID 777;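 active means blocking of liver enzyme CYP2C9 beyond about 50% at 5 µM, limit read from the data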
CYP2C19 inhib: human CYP2C19 inhibition. P33261. CYP2C19 Supersomes, luciferin-H EGE luminescence, 30 min. inhibition, % at 5 µM. actives 21% (n = 96,000);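 active means CYP2C19 inhibition above a set limit at 5 µM in the primary screen, cut at about 50% in these data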;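 further: plate controls were negative control wells for no effect and 2.5 mM tranylcypromine positive control for full effect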
CYP2C9 activ: CYP2C9 (human) activation | actives 1.4% (n = 96,000) | activation factor at 5 µM | recombinant CYP2C9, luciferin-H conversion, luminescence; active compounds read high; factor 1 = untreated enzyme, 0 = blocked | AID 1024;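 active means activation factor of 2 or more for CYP2C9 at a 5 µM dose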;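 further: 0 = sulfaphenazole-blocked wells and 1 = vehicle-only wells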
CYP2C19 activ: activators of human cytochrome P450 2C19. recombinant CYP2C19, luciferin-H EGE luminescence; active compounds read high; 0 = fully inhibited enzyme, 1 = untreated enzyme. 96,000 tested, under 10 active. P33261. activation factor at 5 µM;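 active means activation factor of at least 2 at 5 µM in the primary screen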;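 further: 0 = wells with 2.5 mM tranylcypromine and 1 = vehicle-only wells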
* = called active by the depositor; nt = no result given. Shown are actives, neighbours in structure and some others; about 27% of the full set was active somewhere.

SMILES	Cav32 inh	CYP2C9 inhib	CYP2C19 inhib	CYP2C9 activ	CYP2C19 activ
C=CCOC(=O)COc1ccc2c(C)c(CC)c(=O)oc2c1	0.61	-4	64*	1	0.4
O=C(NCCN1CCOCC1)c1ccc2c(c1)N(Cc1ccccc1)CCS2	-0.34	63*	54*	0.4	0.5
COc1ccc(C(C(=O)NC2CCCCC2)N(Cc2cccs2)C(=O)Cc2c[nH]c3ccccc23)cc1OC (stereo not given)	-3.4	85*	-5	0.1	1
O=C(c1ccc(CS(=O)(=O)Cc2ccc(Cl)cc2)o1)N1CCCC1	-0.85	40	30	0.6	0.7
C=C(C)CSc1nc2c(cc1C#N)CCC2	-0.94	45	80*	0.6	0.2
COC(C[C@@H](O)C[C@@H](O)[C@@H](C)OCc1ccccc1)OC	-0.78	nt	nt	nt	nt
O=C(NNC1=C(C(=O)C(F)(F)F)CCC1)c1ccc(Br)cc1	-5.1*	69*	7	0.3	0.9
O=C(NCCO)c1ccc(-c2nnc(N3CCOCC3)c3ccccc23)cc1	0.037	-14	8	1.1	0.9
COc1cccc(C2CC(c3ccc(Cl)cc3)n3nc(N)nc3N2)c1 (stereo not given)	-0.77	16	78*	0.8	0.2
COc1cc2cc(C(N)=O)c(N)nc2cc1OC	nt	-4	-11	1	1.1
CNC(=O)N(C1=NCC(C)S1)c1ccc(F)cc1F (stereo not given)	0.95	26	62*	0.7	0.4
CC(=O)Nc1ccc(Oc2nc(C)cc(C)n2)cc1	nt	3	8	1	0.9
Cc1cccc(-c2ccc(C=Nc3c(C)n(C)n(-c4ccccc4)c3=O)o2)c1	-0.00043	19	16	0.8	0.8
Cc1ccccc1Nc1nc(N)nc(COC(=O)c2cccn2C)n1	-0.18	12	29	0.9	0.7
COc1cc(OC)c(S(=O)(=O)N2CCCCC2)cc1S(=O)(=O)N1CCCCC1	-0.4	43	64*	0.6	0.4
COc1ccc(Cl)cc1NC(=O)CSc1nnc(COc2ccccc2)n1C	-1.8	-76	55*	1.8	0.5
COc1cccc(NS(=O)(=O)c2c(C)n(C)c(=O)n(C)c2=O)c1	-0.04	0	15	1	0.8
CCc1ccccc1N(CC(=O)N1CCN(c2ccc(F)cc2)CC1)S(C)(=O)=O	-3.4	-2	32	1	0.7
CC(=O)NC1CCCN(O)C(=O)/C=C(\C)CCOC(=O)C(NC(C)=O)CCCN(O)C(=O)/C=C(\C)CCOC(=O)C(NC(C)=O)CCCN(O)C(=O)/C=C(\C)CCOC1=O (stereo not given)	-0.29	nt	nt	nt	nt
COC(=O)c1cccc(NC(=O)Cc2ccc(OC)cc2)c1C	0.26	67*	92*	0.3	0.1
N#Cc1cc(-c2ccccc2)nnc1Oc1ccccc1Cl	0.55	-7	-20	1.1	1.2
C/C(=N\N=C(/N)SC1CC(=O)N(c2ccc(Cl)cc2)C1=O)c1cccs1 (stereo not given)	-1.8	-29	14	1.3	0.9
Cc1ccc(-c2csc(NC(=S)NC(=O)/C=C/c3ccco3)n2)cc1	1	7	22	0.9	0.8
CCSc1nnc(-c2ccncc2)o1	0.34	nt	nt	nt	nt
CNC(=O)CN(Cc1ccccc1)S(=O)(=O)c1ccccc1	0.47	14	59*	0.9	0.4
SMILES	Cav32 inh	CYP2C9 inhib	CYP2C19 inhib	CYP2C9 activ	CYP2C19 activ
CCCCCC(=O)N1CCN(CCN=CC2=C(O)CC(c3ccc(OC)c(OC)c3)CC2=O)CC1 (stereo not given)	0.089	64*	40	0.4	0.6
Cn1c(=O)n(C)c2cc([N+](=O)[O-])c(N3CCN(S(=O)(=O)c4ccc5ccccc5c4)CC3)cc21	1.1	40	73*	0.6	0.3
Cc1ccc(S(=O)(=O)N2C(=O)C(c3ccccc3)SC2=Nc2ccccc2)cc1 (stereo not given)	0.17	21	14	0.8	0.9
O=C(COc1ccc(F)cc1Br)NCc1ccccn1	0.24	2	59*	1	0.4
CCOc1cc(/C=C2\C(=O)N(c3nc(-c4ccc(Br)cc4)cs3)N=C2c2ccccc2)ccc1O	nt	87*	25	0.1	0.7
COc1cc(/C=C(\NC(=O)c2ccccc2)C(=O)Nc2cccc(O)c2)c([N+](=O)[O-])cc1OC	-1.7	27	6	0.7	0.9
Cc1cccc2cc(C#N)c(NCCNC(=O)NC3CCCCC3)nc12	-0.14	-51	9	1.5	0.9
N#CCSc1nnc(Cc2ccc3c(c2)OCO3)o1	0.71	-1	16	1	0.8
